SMILES strings stand for the structures. Inconclusive results are not listed. Activity calls are given as the source filed them. Calls follow the shape of the dose curve; as a rule, active = well fitted inhibition curve with a large enough effect in the repeat runs; inconclusive = weak or mixed curves; inactive = flat fitted curve, though single readings scatter.
Potency is read from the fitted curve at half-maximal effect.

Cytochrome P450 2D6 (Homo sapiens), sequence (P10635 whole entry, looked up): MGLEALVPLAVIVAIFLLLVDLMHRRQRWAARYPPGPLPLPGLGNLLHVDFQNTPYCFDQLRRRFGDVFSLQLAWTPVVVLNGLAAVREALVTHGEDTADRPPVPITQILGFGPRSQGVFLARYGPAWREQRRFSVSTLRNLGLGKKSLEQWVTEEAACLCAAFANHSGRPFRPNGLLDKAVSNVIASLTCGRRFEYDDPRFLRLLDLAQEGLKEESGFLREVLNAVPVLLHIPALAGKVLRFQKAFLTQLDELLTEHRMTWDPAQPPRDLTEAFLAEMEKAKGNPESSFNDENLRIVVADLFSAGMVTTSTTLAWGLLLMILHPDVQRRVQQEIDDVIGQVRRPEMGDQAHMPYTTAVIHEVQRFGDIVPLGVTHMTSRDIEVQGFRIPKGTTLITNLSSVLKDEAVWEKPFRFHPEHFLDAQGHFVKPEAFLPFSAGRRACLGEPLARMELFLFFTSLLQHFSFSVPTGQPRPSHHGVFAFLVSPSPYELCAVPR

The assay deals with Cytochrome P450 2D6 (Homo sapiens) (UniProt P10635). Description: Cytochrome P450 family 2 subfamily D member 6 (CYP2D6) small molecule antagonists: luciferase biochemical (cell-free) qHTS assay (AID 1645840). Also: nearly all actives have a fitted effect of over 55% in size. The following applies: P450-Glo CYP2D6 enzyme, luciferin luminescence, 1 h; series mostly up to 57.4 µM. The procedure, abridged:
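P450-Glo luminescent screen: recombinant CYP2D6 enzyme–proluciferin substrate mix preincubated with compound 10 min at room temperature, then NADPH regeneration added for 1 h at room temperature. Detection reagent added for 20 min; luciferin light read as relative luminescence units.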
For `Cn1c(NC[C@@H](N)Cc2ccccc2)nc(-c2ccncc2)c(-c2ccc3ccccc3c2)c1=O`, the Potency was 19 µM (active). Consider `Nc1nc(NCC2CCC(CNS(=O)(=O)c3cccc4ccccc34)CC2)nc2ccccc12` (stereo not drawn), for which the Potency is 3.38 µM (active). `COc1ccc(NS(=O)(=O)c2sc3ccc(Cl)cc3c2C)cc1N1CCNCC1`: the Potency is 23.9 µM (active). `Cc1nnsc1C(=O)Nc1ccc(-n2nc(C(F)(F)F)cc2C(F)(F)F)cc1`: the Potency was 10.7 µM (active).

For `Cc1cc(C)c(NC(=O)N(Cc2ccc3c(c2)Cc2ccccc2-3)C2CCCCCC2)c(C)c1`, the Potency result was “inactive”. With `Fc1ccccc1CNCc1ccc(-c2ccnc3[nH]ccc23)cc1` the figure was 0.477 µM (active). Take `Cc1nc(C)c2c(n1)N(Cc1ccc(-c3ccccc3-c3nn[nH]n3)cc1)C(=O)CC2`: the Potency entry is “inactive”. To `CS(=O)(=O)c1ccc(-c2cn3ccccc3n2)cc1` belongs 5.49 µM (active); to `CCCCOc1ccc(-c2cncc(C(=O)NCc3cccnc3N3CCOCC3)c2)cc1Cl`, 12 µM (active); to `C=CC(=O)N1CCN(C(=O)c2cc(-c3cc(Cl)ccc3Cl)c(Cl)cc2OC)CC1`, 19 µM (active). Regarding `C[C@@H](O[C@H]1OCCN(Cc2n[nH]nc2CN(C)C)[C@H]1c1ccc(F)cc1)c1cc(C(F)(F)F)cc(C(F)(F)F)c1`, the Potency was 15.1 µM (active). To `CCCCc1nc(C)c(CC(=S)N(C)C)c(=O)n1Cc1ccc(-c2ccccc2-c2nn[nH]n2)cc1` belongs “inactive”. Regarding `CC(=O)N1CCN([C@H]2CCN(C(=O)N(C)[C@H](C)c3cc(C(F)(F)F)cc(C(F)(F)F)c3)[C@@H](c3ccc(F)cc3C)C2)CC1`, the Potency was 26.8 µM (active).

Source of the values: PubChem BioAssay (NCATS).
